# Experimental data reported in PubChem BioAssay AID1645838 (ICCB-Longwood Screening Facility, Harvard Medical School, 2021).
# Where “and” joins values, the source holds several entries; their conditions need not be identical. Equal entries are not always repeated. About 100 (5%) of roughly 2,000 compounds were called active. Cut-off read from the data, not from the text of the source: active = z-score above about 2; inactive = the rest. Shown is part of a subset that was picked to be rich in actives.
# Assay: modulators of mitochondrial supercomplex assembly, cell-based, luminescence, Hoechst nuclei count (AID 1645838);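 note: control cybrid cells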;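 for z-score: higher means more mitochondrial supercomplex formation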
# Conditions: Cells, luminescence/Hoechst cell count ratio, supercomplex reporter; for z-score: stronger effect = higher value; for cell count: measured here: cell number, Hoechst nuclei count
# [1] = library stock concentration (final well concentration not given) 80 uM
# [2] = library stock concentration (final well concentration not given) 400 uM
# [3] = library stock concentration (final well concentration not given) 2 mM
# [4] = library stock concentration (final well concentration not given) 46 uM
# [5] = library stock concentration (final well concentration not given) 278 uM
# [6] = library stock concentration (final well concentration not given) 1.67 mM
# [7] = library stock concentration (final well concentration not given) 10 mM
compound,measurement,setting,value
CN=C(NS(=O)(=O)c1ccc(Cl)cc1)N1CC(c2ccccc2)C(c2ccc(Cl)cc2)=N1 (stereo unspecified),z-score,,0.263 (inactive)
same,cell count,,4560
CCCC(=O)N[C@H]1CCOC1=O,z-score,,-0.00429 (inactive)
same,cell count,,5280
O=C1C(=O)c2cccc3cccc1c23,outcome,library stock 10 mM,inactive; censored for cell count
same,z-score,[1],-0.293 (inactive)
same,z-score,[2],-0.13 (inactive)
same,z-score,[3],0.0237 (inactive)
same,cell count,[1],5390
same,cell count,[2],5120
same,cell count,[3],4940
CCCCC/C=C\C/C=C\C/C=C\C/C=C\CCCC(=O)OCCN,z-score,,-1.23 (inactive)
same,cell count,,5760
COc1nc(C)nc(NC(=O)NS(=O)(=O)c2ccccc2Cl)n1,z-score,[4],0.223 (inactive)
same,z-score,[5],0.421 (inactive)
same,z-score,[6],0.438 (inactive)
same,z-score,[7],0.591 (inactive)
same,cell count,[4],6660
same,cell count,[5],6640
same,cell count,[6],6690
same,cell count,[7],6980
NC(=NCCCC(N)C(=O)O)N[N+](=O)[O-] (stereo unspecified),z-score,[4],-0.276 (inactive)
same,z-score,[5],-0.202 (inactive)
same,z-score,[6],-0.093 (inactive)
same,z-score,[7],-0.00821 (inactive)
same,cell count,[4],5020
same,cell count,[5],4960
same,cell count,[6],5010
same,cell count,[7],4490
O=C(NC(COc1ccc2[nH]c(=O)[nH]c2c1)c1ccccc1)c1cccn(Cc2ccc(F)c(F)c2)c1=O (stereo unspecified),z-score,[1],-0.974 (inactive) and -0.18 (inactive)
same,z-score,[2],-0.76 (inactive) and -0.318 (inactive)
same,z-score,[3],-0.629 (inactive) and -0.22 (inactive)
same,z-score,[7],-0.746 (inactive) and -0.664 (inactive)
same,cell count,[1],5360 and 6280
same,cell count,[2],4530 and 6370
same,cell count,[3],5030 and 6190
same,cell count,[7],4470 and 5840
CCCN(CCCN)N(O)N=O,z-score,,0.0434 (inactive)
same,cell count,,5220
COc1ccc2cc(C(C#N)OC(=O)OCC3OC3c3ccccc3)ccc2c1 (stereo unspecified),z-score,,-0.334 (inactive)
same,cell count,,4870
CCCCCCCCCCCCCCCCOC[C@@H](O)COP(=O)([O-])OCC[N+](C)(C)C,z-score,,-1.65 (inactive)
same,cell count,,5770
CCCC[C@@H](C)C(OC(=O)C[C@@H](CC(=O)O)C(=O)O)C(C[C@@H](C)C[C@H](O)CCCC[C@@H](O)C[C@H](O)[C@H](C)N)OC(=O)C[C@@H](CC(=O)O)C(=O)O (stereo partly specified),z-score,,-0.0113 (inactive)
same,cell count,,5860
NCCc1c(Cl)cccc1Cl,z-score,[1],0.124 (inactive)
same,z-score,[2],0.256 (inactive)
same,z-score,[3],0.163 (inactive)
same,z-score,[7],-0.533 (inactive)
same,cell count,[1],5290
same,cell count,[2],5420
same,cell count,[3],5540
same,cell count,[7],5250
CCCCCCCCCCCCCCCC(=O)OC[C@H](COP(=O)([O-])OCC[N+](C)(C)C)OC(=O)CCCC=O,z-score,,0.248 (inactive)
same,cell count,,4750
Cc1nc(-c2ccc(-c3ccc(C(=O)N4CCc5cc6c(cc54)C4(CCN(C)CC4)CO6)cc3)c(C)c2)no1,z-score,[1],-0.255 (inactive)
same,z-score,[2],0.0819 (inactive)
same,z-score,[3],-0.0801 (inactive)
same,z-score,[7],3.86 (active)
same,cell count,[1],5300
same,cell count,[2],5160
same,cell count,[3],5100
same,cell count,[7],1770
CC1CNCCc2ccc(Cl)cc21 (stereo unspecified),z-score,[1],-0.315 (inactive)
same,z-score,[2],-0.24 (inactive)
same,z-score,[3],-0.135 (inactive)
same,z-score,[7],-0.0867 (inactive)
same,cell count,[1],6030
same,cell count,[2],5570
same,cell count,[3],5830
same,cell count,[7],5720
